From ChEMBL document CHEMBL3988442, “University of Dundee, Small-Polar-MMV Screening Library” (2021)
The whole screen tested about 85,000 compounds, of which about 440 (0.52%) showed an effect of 50% or more. The sample as a whole holds a higher share of strong results than the screen did.

Test: In vitro enzyme assay to detect hydrolysis of chlorophenol red-beta-D-[…] directly proportional to the number of Toxoplasma stably expressing beta-galactosidase
Format: functional, organism-based, Toxoplasma gondii
Parameters: scale not given: in the data most compounds retested in dose-response had high values

SMILES	Percent Effect (50 µM)	Percent Effect (10 µM)
CC(=O)N1CCC2(CC1)c1ncc(-c3cccnc3)n1CCN2C	–	-29.38%
NCCc1cc(C(F)(F)F)ccn1	99.23%	–
CC1CNCCN1c1cccc2cnccc12 (centres undefined)	3.081%	–
CN1CCCN(C(=O)COc2ccc(C#N)cc2)CC1	10.92%	–
NCCC1CSc2ccccc2O1 (centres undefined)	65.01%	–
Fc1cnc(N2CCCC3(CCN(Cc4cccs4)C3)C2)nc1.O=C(O)C(F)(F)F.O=C(O)C(F)(F)F (centres undefined)	–	-7.824%
Cc1ncc(C(=O)N2C[C@@H]3CCCN[C@@H]3C2)cn1	-7.245%	–
C[C@@H]1CN(Cc2ccsc2)C[C@]12CCN(Cc1cccnc1)C2=O.O=C(O)C(F)(F)F.O=C(O)C(F)(F)F	–	-1.478%
NCCc1ccc(C(F)(F)F)cn1	-0.7951%	–
COCCNC(=O)[C@H]1C[C@@H]2CCN(Cc3ccncc3)C[C@H]2O1.O=C(O)C(F)(F)F.O=C(O)C(F)(F)F	–	3.499%
NC1CCCCNC1=O (centres undefined)	97.52%	–
O=C(N[C@H]1COC[C@@H]1N1CCCCC1)c1cnc[nH]1	53.1%	–
Fc1cnc(N2CCC3(CC2)CN(Cc2cccs2)CCO3)nc1.O=C(O)C(F)(F)F.O=C(O)C(F)(F)F	–	21.36%
CO[C@H]1CCN(Cc2ccccn2)[C@@H]2CN(Cc3ccco3)C[C@H]12.O=C(O)C(F)(F)F.O=C(O)C(F)(F)F.O=C(O)C(F)(F)F	–	-1.554%
CCC(C)Cn1nc(COC)oc1=O (centres undefined)	3.972%	–
NCCc1ccc(Cl)s1	19.11%	–
NCC1CCN(CC(F)F)CC1	1.969%	–
CO[C@@H]1CCN(Cc2ccccn2)[C@@H]2CN(Cc3ccco3)C[C@@H]21.O=C(O)C(F)(F)F.O=C(O)C(F)(F)F.O=C(O)C(F)(F)F	–	93.58%
CC(C)N1CCN(Cc2nnnn2C2CC2)CC1	-4.596%	–
CN[C@@H]1CCO[C@H]1c1cccnc1	-18.11%	–
COc1cccc(C(C)N2CCNCC2)c1 (centres undefined)	-0.2947%	–
Cc1noc(C)c1CC(=O)N1CCN(C(C)(C)C)CC1	6.08%	–
CN1CCN2C(=O)N(C3CCCCC3)C[C@H]2C1	–	-2.107%
Cc1nc(CO[C@H]2CN(Cc3ccccn3)[C@@H]3CCCO[C@H]23)cs1.O=C(O)C(F)(F)F.O=C(O)C(F)(F)F	–	12.48%
CCOC[C@@H]1CCC[C@@]12CN(Cc1cccnc1)CCO2	–	-14.2%
Cc1ncc(C(=O)N2C[C@@H]3CCCN[C@@H]3C2)c(C)n1	63.53%	–
Cl.O=C1N(Cc2ccc(Cl)cc2)CCC12CCCNC2 (centres undefined)	–	-3.809%
C1CC(NC2COC2)CCO1	12.23%	–
Cc1cc(C(=O)N2C[C@@H]3CCCN[C@@H]3C2)cc(C)n1	-13.26%	–
